# Data published in PubChem BioAssay (EPA / NIEHS).
# “And” between values parts separate entries of the source, which are not always exact repeats. Identical values can stand only once. Results filed as inconclusive are left out. The source made the active and inactive calls. How the source made its calls: active means hit-call score of the fitted dose curve at least 0.9, where 1 is the maximum; inconclusive means response in the unintended direction; inactive means score below 0.9.
# Legend:
# [1] = target: human Neurotensin Receptor (NTS), NTSR1 (gene 4923) (UniProt P30989); experiment: NVS_GPCR_hNTS: NovaScreen (NVS) G Protein-Coupled Receptor Assay for human Neurotensin Receptor (NTS) (AID 2283279)
# Chain of human Neurotensin Receptor (NTS), NTSR1 (gene 4923) (P30989 whole entry, looked up): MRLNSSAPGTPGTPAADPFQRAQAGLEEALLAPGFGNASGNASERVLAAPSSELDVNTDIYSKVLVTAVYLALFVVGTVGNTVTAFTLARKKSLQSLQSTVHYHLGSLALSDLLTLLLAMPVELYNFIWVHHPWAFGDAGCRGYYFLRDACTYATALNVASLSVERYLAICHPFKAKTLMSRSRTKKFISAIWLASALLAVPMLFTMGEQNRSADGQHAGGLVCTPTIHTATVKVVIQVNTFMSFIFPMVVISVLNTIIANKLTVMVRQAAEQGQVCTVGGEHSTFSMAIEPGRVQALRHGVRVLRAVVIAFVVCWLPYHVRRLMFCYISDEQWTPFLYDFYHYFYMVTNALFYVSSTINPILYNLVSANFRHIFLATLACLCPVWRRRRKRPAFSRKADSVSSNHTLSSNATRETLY
# Method in brief: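 Compounds competed with a radiolabelled ligand for binding to CHO-derived human neurotensin receptor; bound signal counted after filtration, 1 h. Screened first at a single concentration of 25 uM in duplicate, then concentration series to 50 uM maximum for actives.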
# [2] = target: Muscarinic acetylcholine receptor M1 (Homo sapiens) (UniProt P11229); experiment: NVS_GPCR_hM1: NovaScreen (NVS) G Protein-Coupled Receptor Assay for human Muscarinic, M1 Receptor (AID 2283270)
# Chain of Muscarinic acetylcholine receptor M1 (Homo sapiens) (P11229 whole entry, looked up): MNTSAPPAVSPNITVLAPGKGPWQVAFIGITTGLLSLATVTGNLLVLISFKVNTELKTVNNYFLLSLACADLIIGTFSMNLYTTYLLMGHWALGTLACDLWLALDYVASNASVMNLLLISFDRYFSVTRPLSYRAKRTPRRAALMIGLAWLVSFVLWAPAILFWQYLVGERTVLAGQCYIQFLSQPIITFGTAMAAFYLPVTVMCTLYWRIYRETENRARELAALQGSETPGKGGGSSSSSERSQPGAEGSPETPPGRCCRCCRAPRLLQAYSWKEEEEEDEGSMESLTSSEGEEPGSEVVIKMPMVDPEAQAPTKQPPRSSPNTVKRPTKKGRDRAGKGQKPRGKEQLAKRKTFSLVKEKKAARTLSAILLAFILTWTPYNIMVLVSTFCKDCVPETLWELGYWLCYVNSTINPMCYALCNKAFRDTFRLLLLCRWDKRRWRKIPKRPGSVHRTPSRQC
# Method in brief: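 Actives from a duplicate 25 uM single-point screen were retested in concentration series. Binding measured as displacement of a radioligand from CHO-derived receptor preparation, 1 h incubation, filtration and scintillation counting, analysed as signal loss against DMSO.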
# [3] = target: Muscarinic acetylcholine receptor M2 (Homo sapiens) (UniProt P08172); experiment: NVS_GPCR_hM2: NovaScreen (NVS) G Protein-Coupled Receptor Assay for human Muscarinic, M2 Receptor (AID 2283273)
# Chain of Muscarinic acetylcholine receptor M2 (Homo sapiens) (P08172 whole entry, looked up): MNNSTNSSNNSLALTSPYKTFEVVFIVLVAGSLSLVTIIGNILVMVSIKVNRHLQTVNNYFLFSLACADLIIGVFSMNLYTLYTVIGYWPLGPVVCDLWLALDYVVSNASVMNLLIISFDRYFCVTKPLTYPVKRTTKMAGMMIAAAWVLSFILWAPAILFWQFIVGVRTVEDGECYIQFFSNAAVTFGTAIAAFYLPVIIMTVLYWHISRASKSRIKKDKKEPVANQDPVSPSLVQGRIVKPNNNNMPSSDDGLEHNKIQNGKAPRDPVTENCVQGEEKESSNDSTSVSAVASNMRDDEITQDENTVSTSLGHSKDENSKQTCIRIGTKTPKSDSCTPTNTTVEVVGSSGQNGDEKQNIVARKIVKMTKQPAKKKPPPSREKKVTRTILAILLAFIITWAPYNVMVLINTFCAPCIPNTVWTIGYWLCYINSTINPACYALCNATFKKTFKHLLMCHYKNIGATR
# Method in brief: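 CHO-expressed human M2 receptor preparation, competitive displacement of a radioligand read by filter-based scintillation counting after 1 h. Single 25 uM duplicate screen, then concentration-response follow-up of actives; DMSO baseline.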
# [4] = target: human Neurokinin, NK2 Receptor, TACR2 (gene 6865) (UniProt P21452); experiment: NVS_GPCR_hNK2: NovaScreen (NVS) G Protein-Coupled Receptor Assay for human Neurokinin, NK2 Receptor (AID 2283278);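 further: actives reduce bound radioligand signal relative to DMSO baseline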
# Chain of human Neurokinin, NK2 Receptor, TACR2 (gene 6865) (P21452 whole entry, looked up): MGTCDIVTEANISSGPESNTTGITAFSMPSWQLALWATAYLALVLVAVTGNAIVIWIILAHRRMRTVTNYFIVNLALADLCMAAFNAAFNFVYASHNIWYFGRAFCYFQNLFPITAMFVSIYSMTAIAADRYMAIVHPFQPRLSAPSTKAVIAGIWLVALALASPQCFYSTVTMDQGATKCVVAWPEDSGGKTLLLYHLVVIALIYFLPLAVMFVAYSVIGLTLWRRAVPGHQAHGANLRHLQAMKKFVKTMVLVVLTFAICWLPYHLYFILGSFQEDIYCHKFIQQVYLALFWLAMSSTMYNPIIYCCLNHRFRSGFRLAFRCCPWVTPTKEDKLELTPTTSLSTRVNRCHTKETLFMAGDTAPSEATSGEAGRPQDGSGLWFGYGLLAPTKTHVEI
# Method in brief: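 Test chemicals displace a radioligand from receptor prepared from CHO cells in a cell-free format, read after 4 hours by scintillation counting on filters. Screening starts at 25 uM in duplicate, and active chemicals then go to concentration series.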
# [5] = target: human Opioid Receptor Delta 1 (Opiate D1), OPRD1 (gene 4985) (UniProt P41143); experiment: NVS_GPCR_hOpiate_D1: NovaScreen (NVS) G Protein-Coupled Receptor Assay for human Opioid Receptor Delta 1 (Opiate D1) (AID 2283280)
# Chain of human Opioid Receptor Delta 1 (Opiate D1), OPRD1 (gene 4985) (P41143 whole entry, looked up): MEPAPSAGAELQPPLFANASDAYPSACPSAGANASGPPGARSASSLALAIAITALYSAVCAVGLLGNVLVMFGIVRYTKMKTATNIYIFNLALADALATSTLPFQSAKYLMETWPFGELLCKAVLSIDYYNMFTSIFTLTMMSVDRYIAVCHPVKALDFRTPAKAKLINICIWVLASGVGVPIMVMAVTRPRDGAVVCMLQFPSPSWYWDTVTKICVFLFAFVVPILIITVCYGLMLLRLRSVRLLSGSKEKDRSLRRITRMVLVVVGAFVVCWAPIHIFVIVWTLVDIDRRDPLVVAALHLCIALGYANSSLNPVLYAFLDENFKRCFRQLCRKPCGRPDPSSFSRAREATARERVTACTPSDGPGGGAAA
# Method in brief: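 Membrane preparations from CHO cells bearing the human receptor were incubated 1 h with test chemical, and bound radioligand was counted after filtration. Actives from 25 uM duplicate screening were retested in concentration-response.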
# [6] = target: human Neuropeptide Receptor Y1 (NPY1), NPY1R (gene 4886) (UniProt P25929); experiment: NVS_GPCR_hNPY1: NovaScreen (NVS) G Protein-Coupled Receptor Assay for human Neuropeptide Receptor Y1 (NPY1) (AID 2283276)
# Chain of human Neuropeptide Receptor Y1 (NPY1), NPY1R (gene 4886) (P25929 whole entry, looked up): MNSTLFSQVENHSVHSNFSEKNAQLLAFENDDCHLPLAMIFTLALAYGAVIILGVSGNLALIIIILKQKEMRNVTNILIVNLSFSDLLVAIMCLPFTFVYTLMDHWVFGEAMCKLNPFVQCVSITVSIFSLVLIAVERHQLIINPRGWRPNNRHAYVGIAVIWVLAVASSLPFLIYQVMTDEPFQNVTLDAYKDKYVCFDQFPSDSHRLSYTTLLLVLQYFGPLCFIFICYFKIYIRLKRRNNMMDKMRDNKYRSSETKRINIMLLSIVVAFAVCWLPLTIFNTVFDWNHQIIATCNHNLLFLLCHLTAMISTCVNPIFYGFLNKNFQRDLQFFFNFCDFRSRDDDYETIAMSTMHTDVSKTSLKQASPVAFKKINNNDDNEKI
# Procedure: NVS_GPCR_hNPY1 is a biochemical, single-readout assay that uses extracted gene-proteins from SK-N-MC in a cell-free assay. Measurements were taken 1 hour after chemical dosing in a 96-well plate.NVS_GPCR_hNPY1 is one of one assay component(s) measured or calculated from the NVS_GPCR_hNPY1 assay. It is designed to make measurements of radioligand binding, a form of binding reporter, as detected with scintillation counting signals by Filter-based radiodetection technology.Data from the assay component NVS_GPCR_hNPY1 was analyzed into 1 assay endpoint. This assay endpoint, NVS_GPCR_hNPY1, was analyzed in the positive analysis fitting direction relative to DMSO as the negative control and baseline of activity. […] Furthermore, this assay endpoint can be referred to as a primary readout, because the performed assay has only produced 1 assay endpoint. […]
# Binding assays used specific radioligands (tritiated, iodinated) with non-radioactive competitive displacement ligands in agonist or antagonist protocols (as indicated) and various reference compounds and inhibitors to titrate specific binding to receptors and transporters. Most enzyme assays (CYPs, kinases, phosphatases, proteases, HDACs) used recombinant protein and specific substrates (fluorescence mostly, some colorimetric and radioactive) and inhibitors, followed by a biochemical separation of substrate and product. […]
structure (smiles),measurement,setting,value
c1ccc2[nH]c(-c3cscn3)nc2c1,outcome,[1],inactive
CCOC(=O)NCCOc1ccc(Oc2ccccc2)cc1,outcome,[2],inactive
S=C(S)NCCNC(=S)S.[Mn+2].[S-]C([S-])=NCCN=C([S-])[S-].[Zn+2],outcome,[3],inactive
same,AC50,[4],117 nM (active) and 135 nM (active) and 170 nM (active)
same,outcome,[5],inactive
CCCOC(=O)NCCCN(C)C,outcome,[3],inactive
COC(=O)c1ccc(CNS(C)(=O)=O)cc1S(=O)(=O)NC(=O)Nc1nc(OC)cc(OC)n1,outcome,[1],inactive
CCCN(CCC)c1c([N+](=O)[O-])cc(C(F)(F)F)c(N)c1[N+](=O)[O-],outcome,[1],inactive
Cc1nn(C)c(Oc2ccccc2)c1C=NOCc1ccc(C(=O)OC(C)(C)C)cc1,outcome,[6],inactive
same,outcome,[4],inactive
CCOC(=O)[C@H](C)Oc1ccc(Oc2nc3ccc(Cl)cc3o2)cc1,outcome,[2],inactive
CC(=O)S[C@@H]1CC2=CC(=O)CC[C@]2(C)[C@H]2CC[C@@]3(C)[C@@H](CC[C@@]34CCC(=O)O4)[C@H]12,outcome,[4],inactive
same,AC50,[5],4.42 µM (active)
S=C([S-])NCCNC(=S)[S-].[Mn+2],AC50,[6],13.3 µM (active)
same,outcome,[1],inactive
